The record followed here is PubChem BioAssay (NCATS).

SMILES strings stand for the structures. Where “and” joins values, the source holds several entries; their conditions need not be identical. Identical values can stand only once. Inconclusive results are not listed. Where a call stands in place of a potency, no number is given. Calls of active or inactive are those of the source. Unless noted, the rule behind the calls is not given here.

The nature of one assay: qHTS Assay for Identifying Gametocytocidal Compounds (AID 743244; active = well fitted curve in the direction sought with a large enough effect; an effect the other way counts as inactive or inconclusive; note: potency is the fitted concentration of half-maximal effect;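 for max response: actives lower the fluorescent signal which means gametocytes are killed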). To be noted: P. falciparum 3D7 stage III-V gametocytes, alamarBlue, 72 h; max response: hits give low values. Put shortly:
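3D7 gametocytes, stages III–V, 20,000/well; cpd 72 h, 37 °C/5% CO2; + alamarBlue 24 h; fluor. Ex 525/Em 598.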
With `CCN[C@H](C)Cc1cccc(C(F)(F)F)c1`, the max response is 16.7% (inactive).
Consider `CCN[C@@H](C)Cc1cccc(C(F)(F)F)c1`, for which the max response was 13.9% (inactive).
Take `COc1cccc(C(=O)CCN[C@@H](C)[C@H](O)c2ccccc2)c1`: the Potency was 31.6 µM (active).
With `COP(=S)(OC)Oc1ccc(SC)c(C)c1`, the max response is -2.21% (inactive).
On the same count and under the same terms, as for `Nc1nc(N)nc(NC2CC2)n1`, the figure is -8.01% (inactive); as for `CN1CCC[C@@H]1c1cccnc1`, 35% (inactive).
Turning to `CCC1(c2ccccc2)C(=O)N(COC)C(=O)N(COC)C1=O`, the max response was -2.08% (inactive).
Same read-out and setting: to `c1ccc2c(c1)sc1ccccc12` belongs 5.76% (inactive).
As for `CC(C)NC(C)C`, the max response was 15.3% (inactive).
Same read-out and setting: as for `COc1c2c(cc3c1OCO3)CCN(C)C2`, the figure is 7.33% (inactive).
On the same count and under the same terms, as for `CCN[C@@H](C)Cc1ccccc1`, the figure is -4.1% (inactive).

Another assay in a line: qHTS assay for cell viability of HEK293 cells (AID 743288; active = well fitted curve in the direction sought with a large enough effect; an effect the other way counts as inactive or inconclusive; note: nearly all actives have a fitted effect of over 50% in size). To be noted: ATP luminescence (CellTiter-Glo), 18 h, hits give low values. The essentials: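 HEK293, 18 h, 37 C, ATP luminescence. Cells at 2,000/well were allowed at least 5 h to settle before dosing; CellTiter-Glo developed 30 min at RT.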
For `COP(=S)(OC)Oc1ccc(SC)c(C)c1`, the max response is 2.92% (inactive) and -23.3% (inactive).
Same read-out and setting: to `Nc1nc(N)nc(NC2CC2)n1` belongs -3.61% (inactive); to `CC(C)NC(C)C`, 4.29% (inactive).
Still for that read-out and setting: to `CC(C)(C)c1ccc(O)cc1` belongs 3.38% (inactive).

Another assay in a line: qHTS assay for cell viability of the p53RE-bla HCT-116 cell line (AID 743292; active = well fitted curve in the direction sought with a large enough effect; an effect the other way counts as inactive or inconclusive; note: nearly all actives have a fitted effect of over 55% in size). To be noted: p53RE-bla HCT-116 viability, ATP luminescence, 16 h; series mostly up to 95 µM. Put shortly:
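Intracellular ATP of p53RE-bla HCT-116 cells measured by luciferase luminescence following 16 h compound incubation at 37 C; DMSO-only wells served as vehicle controls.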
Consider `COP(=S)(OC)Oc1ccc(SC)c(C)c1`, for which the Potency result was “inactive”.
As for `Nc1nc(N)nc(NC2CC2)n1`, the Potency entry was “inactive”.
On the same count and under the same terms, as for `CC(C)NC(C)C`, the entry is “inactive”.

Test in a further assay: not given
The conditions noted are these: Ebola virus entry assay, blue channel fluorescence.
In the case of `Cc1cnc(NS(=O)(=O)c2ccc(N)cc2)nc1`, the result was inactive.
Same read-out and setting: to `Cc1c(NC(=O)c2cccnc2)c(=O)n(-c2ccccc2)n1C` belongs “inactive”; to `COC(=O)[C@@H]1[C@H]2C[C@H]3c4[nH]c5ccccc5c4CCN3C[C@@H]2CC[C@@H]1O`, “inactive”.
Regarding `CCN[C@H](C)Cc1cccc(C(F)(F)F)c1`, the AC50 was 35.5 µM (active).
Consider `CC(C)(CO)[C@@H](O)C(=O)NCCCO`, for which the outcome was inactive.
Same read-out and setting: as for `CCN[C@@H](C)Cc1cccc(C(F)(F)F)c1`, the entry is “inactive”; as for `O=c1c(-c2ccc(O)cc2)coc2cc(O)cc(O)c12`, “inactive”; as for `COc1cccc(C(=O)CCN[C@@H](C)[C@H](O)c2ccccc2)c1`, “inactive”.
The same measure, in the same setting: to `Cc1cccn2c(=O)c(-c3nnn[nH]3)cnc12` belongs “inactive”; to `CC(CSC(=O)c1ccccc1)C(=O)N1C[C@@H](Sc2ccccc2)C[C@H]1C(=O)O` (some centres not stated), “inactive”; to `CC(=O)Nc1ccc(CC(=O)O)cc1`, “inactive”.
As for `COP(=S)(OC)Oc1ccc(SC)c(C)c1`, the compound was called inactive.
On the same count and under the same terms, to `C#CC(O)(C=CCl)CC` (configuration not stated) belongs “inactive”.
On the same count and under the same terms, to `Nc1nc(N)nc(NC2CC2)n1` belongs “inactive”; to `CCCCN(CCCC)CCCOC(=O)c1ccc(N)cc1`, “inactive”; to `CN1CCC[C@@H]1c1cccnc1`, “inactive”.
The same measure, in the same setting: as for `CC(C)(C)NCC(O)c1cc(O)cc(O)c1` (configuration not stated), the entry is “inactive”.
As to `CCC1(c2ccccc2)C(=O)N(COC)C(=O)N(COC)C1=O`, the result was inactive.
Same read-out and setting: as for `NC/C=C/C(=O)O`, the entry is “inactive”; as for `c1ccc2c(c1)sc1ccccc12`, “inactive”; as for `O=C(O)c1cc(=O)[nH]c(=O)[nH]1`, “inactive”.
Same read-out and setting: as for `CC(=O)OC(C)C[N+](C)(C)C` (configuration not stated), the entry is “inactive”.
On the same count and under the same terms, as for `CCCOC(=O)c1cncn1C(C)c1ccccc1` (configuration not stated), the entry is “inactive”; as for `CCCC(=O)O[C@]1(C(=O)COC(=O)CC)CC[C@H]2[C@@H]3CCC4=CC(=O)CC[C@]4(C)[C@H]3[C@@H](O)C[C@@]21C`, “inactive”.
Regarding `NC(Cc1ccc(Cl)cc1)C(=O)O` (configuration not stated), the call was inactive.
On the same count and under the same terms, as for `CC(C)NC(C)C`, the entry is “inactive”.
Same read-out and setting: to `CCCC(=O)Nc1ccc(O)c(C(C)=O)c1` belongs “inactive”.
Same read-out and setting: to `CC(C)(C)c1ccc(O)cc1` belongs “inactive”; to `O=C(O)[C@H](O)c1ccccc1`, “inactive”.
Take `COc1ccccc1OCC1CNC(=O)O1` (configuration not stated): the compound was classed as inactive.
The same measure, in the same setting: to `CCN1CCCC1CNC(=O)c1cc(S(=O)(=O)CC)c(N)cc1OC` (configuration not stated) belongs “inactive”; to `NC(=O)c1ccccc1O`, “inactive”.
As to `Cc1cc(=O)oc2cc(O[C@@H]3SC[C@@H](O)[C@H](O)[C@H]3O)ccc12`, the result was inactive.
Same read-out and setting: to `COc1c2c(cc3c1OCO3)CCN(C)C2` belongs “inactive”.
Same read-out and setting: to `C=CCN1CCc2nc(N)sc2CC1` belongs “inactive”; to `CCCCCCCCCCCCCCCCO`, “inactive”; to `CC(=O)Nc1ccc(C(=O)O)cc1`, “inactive”.
Same read-out and setting: as for `Nc1c(I)cc(I)c(C(=O)N(CCC(=O)O)c2ccccc2)c1I`, the entry is “inactive”; as for `CCN[C@@H](C)Cc1ccccc1`, “inactive”.
